About 900 (1.7%) of roughly 53,000 compounds showed an effect of 50% or more. The list comes from a sample in which strong results are over-represented; it also holds similar structures and randomly drawn compounds.

For this test, the system named is Mycobacterium tuberculosis. The test is described as follows: Cornell - Phenotypic assay to identify agents that inhibit growth of Mycobacterium tuberculosis. It counts as functional. Also noted: scale not given: direction of the effect not stated beside the values. The following applies: 10 mM as filed; unlikely as a test dose.
Regarding `COCCC(C)NC(=O)c1cc(Br)c2c(c1)OCCO2` (stereo unspecified), the “Percent Effect” value is recorded as 13.03%.
Take `CCN(CC)C1CCN(C(=O)NCc2cccc(-n3ccnc3)c2)C1` (stereo unspecified): the “Percent Effect” value stood at 34.25%.
As to `O=C1NC2(CCN(CCc3ccccc3)CC2)CC1c1ccccc1` (stereo unspecified), the “Percent Effect” value is reported as 19.15%.
`Cc1ccc(NC(=O)Cn2cc(I)cn2)cc1`: the “Percent Effect” value is on record as 2.116%.
On to `COc1ccc2nnc(C(=O)NC3CCCC3)nc2c1`, for which the “Percent Effect” value is 60.2%.
`COc1cccc(-c2cccc(N3CCC(N[C@@H]4CCOC4)CC3)c2)c1`: the “Percent Effect” value is on record as 39.62%.
The same measure for `O=C(NCc1ccccc1Cn1cncn1)C1CCCC1`: 0.5526%; for `Cc1ncc(C(=O)N2CC(C(=O)N3CCOCC3)C2)c(C)n1`: -7.514%.
As for `Cc1cc(C)n(CC2CN(CC(=O)NC3CCCCC3)CCO2)n1` (stereo unspecified), the “Percent Effect” value stood at -10.09%.
`COc1cccc(NC(=O)Nc2ccc3c(c2)CC(=O)N3)c1`: the “Percent Effect” value was -2.338%.
As to `c1ccc(C2CCN(c3cncc(-n4cccn4)n3)CC2)cc1`, the “Percent Effect” value was found to be 25.96%.
`N#Cc1c(Cl)nsc1NCc1ccc(N2CCCC(C(N)=O)C2)cc1` (stereo unspecified): the “Percent Effect” value is 80.86%.
For the compound `O=C(NCC(O)c1ccsc1)c1sccc1OC(F)F` (stereo unspecified), the “Percent Effect” value worked out at 14.09%.
With `CCS(=O)(=O)N1CCc2c(nc(C3CCCN3)nc2NC)C1.Cl` (stereo unspecified) the figure was -16.35%; with `COc1cccc(C(C)N2CCN(S(C)(=O)=O)CC2)c1` (stereo unspecified), -32.99%.
For the compound `CCCn1nnnc1CN(c1ccc(N2CCOCC2)cc1)C(C)C`, the “Percent Effect” value was 100.7%.
For the compound `c1cc(CN2CCCN(c3ccc4cc[nH]c4n3)CC2)ccn1`, the “Percent Effect” value was -9.703%.
`COc1ccc(N(c2ccc(OC)cc2)c2ccc(C(=O)O)s2)cc1`: the “Percent Effect” value was 27.51%.
Turning to `COc1cc(CN2CCN(c3cccc(OC)c3)C(=O)C2)cc(OC)c1`, the “Percent Effect” value turned out to be 8.627%.
Turning to `Nc1cc(-c2nccnc2N2CCCC2)c2cc[nH]c2n1`, the “Percent Effect” value was found to be -1.136%.
Turning to `CN(CCOc1cccc(F)c1)CC(=O)Nc1ccncc1`, the “Percent Effect” value stood at 22.43%.
The same measure for `Cc1cc(C)n(C2CN(Cc3nc4cc(Cl)ccc4n3C)C2)n1`: -28.71%; for `Cc1nnc(NCc2ccc(N3CCC(CO)CC3)cc2)c(C#N)c1C`: -12.64%; for `CNCC(=O)N1CCC(c2cccc(Oc3ccccc3)n2)CC1`: 5.467%.
In the case of `O=C(CN1CCOCC1)Nc1ccc(C(F)(F)F)cc1Cl`, the “Percent Effect” value came out at -3.484%.
As to `COCCOc1ncccc1CNCc1c(C)nn(C)c1N(C)C`, the “Percent Effect” value is on record as 87.98%.
With `CC(NC(=O)OC(C)(C)C)c1nnc(S(=O)(=O)Cc2ccc(Cl)cc2)o1` (stereo unspecified), the “Percent Effect” value is 103.3%.
Take `C=Cn1ncc(CN2CCc3nc(-c4ccncc4)nc(O)c3C2)c1C`: the “Percent Effect” value is recorded as 24.59%.
In the case of `NC(=O)C1(CCCc2ccccn2)CCCN(Cc2ncc[nH]2)C1` (stereo unspecified), the “Percent Effect” value was found to be -6.495%.
`CC(C)CCc1noc(C[S+]([O-])CC(=O)NCc2ccccc2)n1` (stereo unspecified): the “Percent Effect” value turned out to be -9.037%.
For the compound `Cc1nn(-c2ccc(F)cc2)c2[nH]nc(N)c12`, the “Percent Effect” value amounted to 67.22%.
